Compound activity deposited in PubChem by ICCB-Longwood Screening Facility, Harvard Medical School.
The list is not random: actives were taken first. Their share in the collection is about 1.5%.
Mtb MbtI inh: MbtI salicylate synthase inhibitors, primary screen, biochemical, fluorescence intensity. P9WFX0. purified MbtI enzyme, fluorescence intensity read-out. inhibition, % (test concentration not listed). 100,000 tested, 0.89% active. AID 493033, 2011; in the data active = inhibition mostly above about 56%, no sharp cut-off; inactive = mostly below about 77%
AID504770: growth inhibition of E. coli YBA685, primary screen, V. cholerae RctB inhibitors. AID 504770, 2011. E. coli YBA685 rctB-dependent plasmid, OD600 growth, 3 h; active compounds read low. 130,000 tested, 0.27% active. z-score (test concentration not listed); in the data active = z-score below about -2, passing the limit was not always enough
Mtb MenB inh: M. tuberculosis MenB inhibitors, primary screen, biochemical, absorbance. 1,4-dihydroxy-2-naphthoyl-CoA synthase (Mycobacterium tuberculosis (strain ATCC 25618 / …. MenB enzyme assay, absorbance read-out. inhibition, % (no concentration beside the values). 100,000 tested, 0.43% active; in the data active = inhibition above about 21%, passing the limit was not always enough
Target sequence (P9WNP5 whole entry, looked up): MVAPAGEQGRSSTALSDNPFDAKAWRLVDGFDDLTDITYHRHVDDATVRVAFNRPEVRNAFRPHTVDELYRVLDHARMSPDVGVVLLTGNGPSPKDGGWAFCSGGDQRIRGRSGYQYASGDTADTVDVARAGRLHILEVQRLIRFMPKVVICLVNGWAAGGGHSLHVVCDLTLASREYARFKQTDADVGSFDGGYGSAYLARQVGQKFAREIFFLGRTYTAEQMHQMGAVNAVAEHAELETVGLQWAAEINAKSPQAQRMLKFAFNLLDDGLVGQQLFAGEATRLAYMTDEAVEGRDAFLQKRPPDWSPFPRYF
PV pol inh: poliovirus RdRp elongation inhibitors, primary screen, biochemical, fluorescence polarization, total intensity; Genome polyprotein (Poliovirus type 1 (strain Mahoney)), P03300; AID 588519, 2011; 150,000 tested, 0.66% active; % elongation, % (compound at 16.7 µg/mL); poliovirus polymerase elongation; active compounds read low; in the data active = % elongation below about 90%
The depositor's hits bear a star; · = no result given; ! = not confirmed by another sample.

SMILES | Mtb MbtI inh | AID504770 | Mtb MenB inh | PV pol inh
CCOc1ccc(NC(=O)N2CCC(CN3CCC(C)CC3)CC2)cc1 | · | · | · | 102.0
O=C1CNC(=O)N1Cc1ccc(F)cc1 | 1.5 | 1.6 | 34.3* | 99.0
O=c1c(=N\O)/c(=N/O)c(=O)c2ccccc12 | 25.0 | -5.3* | -12.4 | 60.0*
Cc1ccc(CNC(=O)Nc2cn(CC(C)C)c(=O)c3ccccc23)cc1 | · | · | · | 28.0*
COc1ccc(NC(=O)CN(c2ccc(C)cc2)S(=O)(=O)c2cccs2)cc1OC | · | · | · | 103.0
Cc1cccc(NC(=S)N2CCCCC2C(N)=O)c1 (stereo not given) | 58.4* | 0 | 4.9 | 97.0
C1CCc2sc(NCC3CCCO3)nc2C1 (stereo not given) | 8.6 | 1.2 | -5.7 | 106.0
O=C(COc1ccc(-c2nnco2)cc1)N1CCSc2ccccc21 | 2.4 | 0.15 | -1.1 | 100.0
O=c1[nH]nc(SCc2cn3ccccc3n2)c(=O)[nH]1 | 53.5 | -2.5 | -11.5 | 32.0*
Clc1ccc(CSc2ncccn2)cc1 | 20.1 | -0.8 | -0.6 | 103.0
CC(C1CC1)N(C(=O)/C=C/c1ccccc1)c1ccccc1 (stereo not given) | 5.0 | 0.3 | · | 104.0
O=C(O)/C=C1\OC(=O)c2ccccc21 | -0.6 | -0.35 | -5.7 | 106.0
O=S(=O)(c1ccccc1)N1CCN(CC2CC=CCC2)CC1 (stereo not given) | -19.3 | -1.1 | -16.0 | 99.0
O=C1[C@H]2CSC3(C(=O)c4ccccc4C3=O)N2C(=O)[C@H]2CSC3(C(=O)c4ccccc4C3=O)N12 | 99.8* | -0.35 | -4.9 | 99.0
O=C(CC(NCCN1CCOCC1)C(=O)O)Nc1ccc2ccccc2c1 (stereo not given) | 14.9 | 0.85 | -6.4 | 102.0
Cc1ccc(-n2[nH]c(=O)c(N=O)c2O)cc1C | 17.0 | -0.3 | -28.0 | 78.0*
O=c1[nH][nH]c(=S)n1C1CC1 | 71.2* | 1.55 | 37.9*! | 99.0
Nn1c(SCC(=O)NCc2ccc3c(c2)OCO3)nncc1=O | -1.4 | -0.6 | -46.8 | 100.0
C=CCN1C(=O)/C(=C\c2ccc(OCc3ccccc3C#N)cc2)C(=O)NC1=S | 74.1* | -0.35 | -56.4 | 102.0
N/C(=N\C(=S)Nc1ccccc1)N1CCOCC1 | -1.1 | 1.5 | -26.3 | 103.0
O=C(c1ccc(Cn2c(=O)c3cccn3c3cccnc32)cc1)N1CCCC1 | 33.7 | -0.5 | 3.1 | 99.0
CCO/C=C1/C(=O)N(c2ccc(Cl)cn2)C(=O)c2ccccc21 | 91.5 | -0.15 | -16.7 | 85.0*
CC(C)c1ccccc1NN | · | 0.75 | 11.5 | 79.0*
O=C1C=CC(=O)C(CCCCCCC2=CC(=O)C=CC2=O)=C1 | 95.7* | -0.1 | 11.3 | 101.0
O=C1c2ccccc2C(=O)N1Cn1ncc(Cl)c(Cl)c1=O | 0.8 | -0.65 | -15.6 | 106.0
SMILES | Mtb MbtI inh | AID504770 | Mtb MenB inh | PV pol inh
Cc1cc(/C=C(/C#N)C(=O)NC2CCCCC2)c(C)n1-c1ccc(I)cc1 | -45.8 | -0.5 | -28.5 | 99.0
CN1C(=O)/C(=c2/[nH][nH]c(=O)/c2=C\C=C\c2ccccc2)C(=O)c2ccccc21 | · | 1.8 | -13.8 | 84.0*
CC1CN(Cn2nc(-c3cccs3)n(-c3ccccc3)c2=S)CC(C)O1 (stereo not given) | 88.8 | 0.85 | -14.8 | 104.0
O=C(NC1CCCc2ccccc21)C1=NN(c2ccccc2)C(=O)CC1 (stereo not given) | -0.1 | 0.2 | -15.1 | 108.0
Cc1sc2nc(CC(=O)N3CCCC3)[nH]c(=O)c2c1C | 66.7 | 0.95 | -53.2 | 75.0*
N#CSc1ccc2nc(N)sc2c1 | 53.2* | -1.4 | 1.2 | 94.0
Cc1[nH]n(-c2nc3ccccc3[nH]2)c(=O)c1C1OC(=O)c2ccccc21 (stereo not given) | 99.6* | -0.65 | -21.3 | 62.0*
Cc1nnc2sc(-c3cccc(NC(=O)c4cccc(F)c4)c3)nn12 | -17.6 | -0.95 | -17.8 | 103.0
Cc1ccc(NC(=O)CCC(=O)c2cccs2)cc1 | -7.1 | -1.1 | -5.8 | 102.0
N#Cc1c(-c2ccccc2)nc(SCC(=O)N2CCCc3ccccc32)[nH]c1=O | · | -0.3 | 2.1 | 94.0
O=C1C=CC(=O)C(C2=C3C(=O)N(Cc4ccccc4)CC(=O)N3CCC2)=C1 | 100.2* | -0.55 | 14.2 | 102.0
COc1cccc(N2C(=O)CN=C2Nc2nc(C)cc(C)n2)c1 | · | 1.25 | -7.8 | 107.0
CC(C)(C)c1nc(-c2ccc(C(F)(F)F)cn2)no1 | · | -0.55 | · | ·
CC1CCCCC1NC(=O)Cn1nc(-c2ccc(Cl)cc2)ccc1=O (stereo not given) | 10.6 | -0.2 | 7.1 | 103.0
CN(C)S(=O)(=O)c1cccc(-c2nnc3n2N=C(c2cccs2)CS3)c1 | 97.3* | 0.05 | -51.9 | 76.0*
Cc1cc(C)c(S(=O)(=O)N(CCC(C)C)S(=O)(=O)c2ccccc2C#N)c(C)c1 | -3.6 | -4.05* | -5.0 | 98.0
O=C1C=CC(=O)N1Cc1cccs1 | · | -4.15* | · | ·
NC(=O)CSc1nnc(COc2ccccc2Cl)n1C1CC1 | -9.3 | -0.5 | -24.2 | ·
